# Measured values from the supplement of paper PMC9794691.
# ± gives the standard deviation of the averaged measurements.
# Tested on: PC9
# Experiment: area under confluence curve of osimertinib + compound combination regimen (DTP regrowth); compare to osimertinib-only DTP control AUC of the same experiment (AUC (confluence x time, arbitrary))
# Description: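 compare to osimertinib-only DTP control AUC of the same experiment; Long-term drug-tolerant persister (DTP) screen in EGFR-mutant NSCLC cell lines in 48-well plates. The test compound was given at one fixed dose with osimertinib, either upfront (from day 0 to the DTP stage at 10-21 days, then drug-free medium) or sequentially (osimertinib alone to the DTP stage, then the test compound). IncuCyte confluence was tracked until osimertinib-only controls regrew, and AUC was computed in Prism. AUC scale depends on experiment duration, so each row carries the same-experiment osimertinib-only DTP and DMSO control AUCs; combination activity = control minus combo AUC. Osimertinib dose not stated.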
# [1] = test compound dose 300 nM, dosing schedule: sequential, osimertinib-only DTP control AUC in same experiment: 29087, DMSO control AUC in same experiment: 30008
# [2] = test compound dose 300 nM, dosing schedule: upfront, osimertinib-only DTP control AUC in same experiment: 34430, DMSO control AUC in same experiment: 30008
# [3] = test compound dose 1000 nM, dosing schedule: sequential, osimertinib-only DTP control AUC in same experiment: 1963, DMSO control AUC in same experiment: 30580
# [4] = test compound dose 1000 nM, dosing schedule: upfront, osimertinib-only DTP control AUC in same experiment: 8618, DMSO control AUC in same experiment: 30580
# [5] = test compound dose 1000 nM, dosing schedule: sequential, osimertinib-only DTP control AUC in same experiment: 12535, DMSO control AUC in same experiment: 43316
# [6] = test compound dose 1000 nM, dosing schedule: sequential, osimertinib-only DTP control AUC in same experiment: 15163, DMSO control AUC in same experiment: 28684
# [7] = test compound dose 1000 nM, dosing schedule: upfront, osimertinib-only DTP control AUC in same experiment: 15354, DMSO control AUC in same experiment: 43316
# [8] = test compound dose 1000 nM, dosing schedule: upfront, osimertinib-only DTP control AUC in same experiment: 21337, DMSO control AUC in same experiment: 28684
# [9] = test compound dose 1000 nM, dosing schedule: sequential, osimertinib-only DTP control AUC in same experiment: 15001, DMSO control AUC in same experiment: 22064
# [10] = test compound dose 1000 nM, dosing schedule: upfront, osimertinib-only DTP control AUC in same experiment: 24924, DMSO control AUC in same experiment: 22064
compound,measurement,setting,value
O=C(NC[C@H](O)CN1CCc2ccccc2C1)c1ccnc(NC2CCC2)c1 + C=CC(=O)Nc1cc(Nc2nccc(-c3cn(C)c4ccccc34)n2)c(OC)cc1N(C)CCN(C)C [osimertinib],area under confluence curve,"test compound dose 100 nM, dosing schedule: sequential, osimertinib-only DTP control AUC in same experiment: 12891, DMSO control AUC in same experiment: 44384",979
same,area under confluence curve,"test compound dose 100 nM, dosing schedule: upfront, osimertinib-only DTP control AUC in same experiment: 16570, DMSO control AUC in same experiment: 44384",3800
Nc1nc(Nc2ccc3c(c2)CCC(N2CCCC2)CC3)nn1-c1cc2c(nn1)-c1ccccc1CCC2 (stereo not given) + C=CC(=O)Nc1cc(Nc2nccc(-c3cn(C)c4ccccc34)n2)c(OC)cc1N(C)CCN(C)C [osimertinib],area under confluence curve,"test compound dose 300 nM, dosing schedule: sequential, osimertinib-only DTP control AUC in same experiment: 11273, DMSO control AUC in same experiment: 20197",6530
same,area under confluence curve,[1],12100
same,area under confluence curve,"test compound dose 300 nM, dosing schedule: upfront, osimertinib-only DTP control AUC in same experiment: 13449, DMSO control AUC in same experiment: 20197",7530
same,area under confluence curve,[2],11700
Cc1c[nH]c2nc(Nc3ccc(N4CCN(C)CC4)c(F)c3)nc(-c3cccc(CC#N)c3)c12 + C=CC(=O)Nc1cc(Nc2nccc(-c3cn(C)c4ccccc34)n2)c(OC)cc1N(C)CCN(C)C [osimertinib],area under confluence curve,"test compound dose 300 nM, dosing schedule: sequential, osimertinib-only DTP control AUC in same experiment: 12535, DMSO control AUC in same experiment: 43316",1010
same,area under confluence curve,"test compound dose 300 nM, dosing schedule: sequential, osimertinib-only DTP control AUC in same experiment: 15163, DMSO control AUC in same experiment: 28684",4860
same,area under confluence curve,[1],25200
same,area under confluence curve,"test compound dose 300 nM, dosing schedule: upfront, osimertinib-only DTP control AUC in same experiment: 15354, DMSO control AUC in same experiment: 43316",3200
same,area under confluence curve,"test compound dose 300 nM, dosing schedule: upfront, osimertinib-only DTP control AUC in same experiment: 21337, DMSO control AUC in same experiment: 28684",6800
same,area under confluence curve,[2],25900
CS(=O)(=O)N1CCN(Cc2cc3nc(-c4cccc5[nH]ncc45)nc(N4CCOCC4)c3s2)CC1 + C=CC(=O)Nc1cc(Nc2nccc(-c3cn(C)c4ccccc34)n2)c(OC)cc1N(C)CCN(C)C [osimertinib],area under confluence curve,[3],1580 ± 160
same,area under confluence curve,[4],4540 ± 320
C[C@@H](Nc1cc(F)cc(F)c1)c1cc(C(=O)N(C)C)cc2c(=O)cc(N3CCOCC3)oc12 + C=CC(=O)Nc1cc(Nc2nccc(-c3cn(C)c4ccccc34)n2)c(OC)cc1N(C)CCN(C)C [osimertinib],area under confluence curve,[3],1970 ± 150
same,area under confluence curve,"test compound dose 1000 nM, dosing schedule: sequential, osimertinib-only DTP control AUC in same experiment: 10725, DMSO control AUC in same experiment: 30578",4550
same,area under confluence curve,[5],4790
same,area under confluence curve,[6],5770
same,area under confluence curve,[4],4780 ± 250
same,area under confluence curve,"test compound dose 1000 nM, dosing schedule: upfront, osimertinib-only DTP control AUC in same experiment: 10245, DMSO control AUC in same experiment: 30578",8450
same,area under confluence curve,[7],8140
same,area under confluence curve,[8],7910
COc1nn(C)cc1Nc1nccc(-c2c[nH]c3c(NC(=O)[C@@H](C)N4CCN(C)CC4)cccc23)n1 + C=CC(=O)Nc1cc(Nc2nccc(-c3cn(C)c4ccccc34)n2)c(OC)cc1N(C)CCN(C)C [osimertinib],area under confluence curve,"test compound dose 1000 nM, dosing schedule: sequential, osimertinib-only DTP control AUC in same experiment: 10968, DMSO control AUC in same experiment: 21594",8030
same,area under confluence curve,"test compound dose 1000 nM, dosing schedule: upfront, osimertinib-only DTP control AUC in same experiment: 17834, DMSO control AUC in same experiment: 21594",15000
CCn1nc(C2CCN(C(=O)CCO)CC2)nc1-c1cnc(N)c(-c2nnc(C(C)(C)C)o2)n1 + C=CC(=O)Nc1cc(Nc2nccc(-c3cn(C)c4ccccc34)n2)c(OC)cc1N(C)CCN(C)C [osimertinib],area under confluence curve,[5],3140
same,area under confluence curve,[6],9440
same,area under confluence curve,[7],5490
same,area under confluence curve,[8],15400
Cc1cccc(-c2[nH]c(C(C)(C)C)nc2-c2ccc3nccnc3c2)n1 + C=CC(=O)Nc1cc(Nc2nccc(-c3cn(C)c4ccccc34)n2)c(OC)cc1N(C)CCN(C)C [osimertinib],area under confluence curve,"test compound dose 1000 nM, dosing schedule: sequential, osimertinib-only DTP control AUC in same experiment: 13130, DMSO control AUC in same experiment: 20567",13600
same,area under confluence curve,[9],14500
same,area under confluence curve,"test compound dose 1000 nM, dosing schedule: upfront, osimertinib-only DTP control AUC in same experiment: 18577, DMSO control AUC in same experiment: 20567",20300
same,area under confluence curve,[10],25300
O=C(c1cc(Cc2n[nH]c(=O)c3ccccc23)ccc1F)N1CCN(C(=O)C2CC2)CC1 [Olaparib] + C=CC(=O)Nc1cc(Nc2nccc(-c3cn(C)c4ccccc34)n2)c(OC)cc1N(C)CCN(C)C [osimertinib],area under confluence curve,[9],7460
same,area under confluence curve,"test compound dose 1000 nM, dosing schedule: sequential, osimertinib-only DTP control AUC in same experiment: 15044, DMSO control AUC in same experiment: 30604",12600
same,area under confluence curve,"test compound dose 1000 nM, dosing schedule: upfront, osimertinib-only DTP control AUC in same experiment: 20672, DMSO control AUC in same experiment: 30604",16600
same,area under confluence curve,[10],18600
CCc1cc2c(cc1N1CCC(N3CCOCC3)CC1)C(C)(C)c1[nH]c3cc(C#N)ccc3c1C2=O [Alectinib] + C=CC(=O)Nc1cc(Nc2nccc(-c3cn(C)c4ccccc34)n2)c(OC)cc1N(C)CCN(C)C [osimertinib],area under confluence curve,[9],12500
same,area under confluence curve,[10],10800
COc1cc2nc(C)nc(N[C@H](C)c3cc(N)cc(C(F)(F)F)c3)c2cc1O[C@H]1CCOC1 + C=CC(=O)Nc1cc(Nc2nccc(-c3cn(C)c4ccccc34)n2)c(OC)cc1N(C)CCN(C)C [osimertinib],area under confluence curve,[6],11600
same,area under confluence curve,[8],11000
